The whole screen tested about 360,000 compounds, of which about 2,200 (0.61%) were called active. Only a selection was taken, and actives are over-represented in it overall. A number with no mark means an inactive call.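 How the source made its calls: active means inhibition above a per-plate cutoff, the plate's mean sample inhibition plus 3 SD (cut at about 24% in these data); inactive means the rest.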
experiment: nonselective inhibitors of ATP calcium response in CHO-K1, primary screen, counter-screen for M1 antagonist project, cell-based, Fluo-8 calcium fluorescence, full deck, 1536-well (AID 602250); details: CHO-K1 parental, ATP-induced calcium, Fluo-8 fluorescence; at 3 µM; active compounds read high;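 further: 0% = DMSO plus EC80 ATP and 100% = DMSO alone without ATP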

Row | Structure (SMILES) | inhibition
1 | FC(F)(F)Oc1ccc(NC(=S)NCc2ccccc2)cc1 | 26.5% (active)
2 | CCC(=O)N1CCc2cc(S(=O)(=O)CCC(=O)N3CCN(c4ccccc4F)CC3)ccc21 | -5.31%
3 | Cc1scc(C(=O)NNC(=S)NCc2ccccc2)c1C | -15.3%
4 | C=CCO/N=C(\C)c1c(O)c(C)c(-c2ccccc2)n(-c2ccccc2)c1=O | 28% (active)
5 | COCCn1c(Cc2cccn2C)nnc1SCC(=O)Nc1nccs1 | -7.19%
6 | CCNC(=O)c1cc2c(c(-c3cccc(-c4cncnc4)c3)n1)[C@H](CCO)N(C(C)=O)C2 | -11.6%
7 | Cc1nn(Cc2ccc(F)cc2)c(C)c1NC(=O)c1noc2c1CCc1ccccc1-2 | 24.5% (active)
8 | CN1OC[C@@H]2CN(C(=O)c3cccnc3)[C@H](c3ccc(N4CCCCC4)cc3)C[C@@H]21 | 8.63%
9 | CC1(C)CC(=O)C(N=Nc2c(F)cccc2F)=C(O)C1 | -15.2%
10 | Nc1c(C(=O)c2cccs2)sc2nsc(SCCN3CCCCC3)c12 | 47% (active)
11 | COc1ccc(C(C[N+](=O)[O-])n2nc(C)cc2C)cc1 (configuration not stated) | -0.39%
12 | Cc1ccc(Sc2cc(N3CCOCC3)nc(-c3ccccc3)n2)cc1 | -3.23%
13 | O=C(Nc1cccc(Cl)c1)Nc1ccccc1NS(=O)(=O)c1cccs1 | 36.7% (active)
14 | COc1ccc(CCNC(=O)Cc2ccc(C)cc2)cc1OC | 8.59%
15 | C=CCNC(=S)N1CCN(CCN=Cc2c(C)[nH]n(-c3ccc([N+](=O)[O-])cc3)c2=O)CC1 | 13.7%
16 | O=C(NCC(=O)N1CCN(c2ncc(C(F)(F)F)cc2Cl)CC1)c1ccc(Br)o1 | -11.5%
17 | CC(C)OCCCNC(=O)c1ccc(C2SCC(=O)N2Cc2ccco2)cc1 (configuration not stated) | -4.67%
18 | CC(NC(=S)Nc1ccccc1)C1COc2ccccc2O1 (configuration not stated) | 4.65%
19 | O=c1[nH]cccc1-c1nc2ccccc2n1Cc1ccc(Cl)cc1 | 6.91%
20 | Cc1ccc(N2C(=O)CC(Sc3ncn[nH]3)C2=O)cc1 (configuration not stated) | -12.5%
21 | O=c1cc(CN2CCN(S(=O)(=O)/C=C/c3ccccc3)CC2)c2ccc(O)cc2o1 | 6.97%
22 | Cc1cc2oc(=O)cc(CN(C)Cc3ccccc3)c2cc1Cl | 6.2%
23 | CC(=O)Nc1ccc(S(=O)(=O)N2CCN(S(=O)(=O)c3cccs3)CC2)cc1 | 6.03%

Row | Structure (SMILES) | inhibition
24 | COc1ccc(F)cc1C(=O)C1CCCN(C(=O)CCc2ccccn2)C1 (configuration not stated) | 4.6%
25 | O=C(CNS(=O)(=O)c1ccccc1)NCC(=O)OCc1ccccc1F | -0.17%
26 | CN1OC[C@@H]2CN(C(=O)c3cccc4ccccc34)[C@H](c3ccc(N4CCCCC4)cc3)C[C@@H]21 | 16.5%
27 | CN1OC(COC(=O)c2ccc(Cl)cc2)CC1c1ccccc1 (configuration not stated) | 28.7% (active)
28 | O=C(Nc1ccccc1)Nc1nnc(COc2ccccc2F)s1 | 7.01%
29 | CCOC(=O)C1=CC[C@@H](c2ccccc2)N(S(=O)(=O)c2ccc(C)cc2)[C@H]1c1ccc(CC)cc1 | 11.1%
30 | CC(=O)c1cccc(OCc2cc(C(=O)NC(C)Cc3cccnc3)no2)c1 (configuration not stated) | -0.09%
31 | Cc1cc(NC(=O)Cn2nc(C(F)(F)F)c3c2CCCC3)no1 | -9.16%
32 | COc1ccc(-c2nn(-c3ccccc3)cc2C(=O)Nc2nccs2)cc1OC | 33.9% (active)
33 | O=C(N/N=C/c1ccc(OCC2COCCO2)cc1)c1ccc(Br)cc1 (configuration not stated) | -8.18%
34 | N#CC1(Nc2ccc3c4c(cccc24)CC3)CCCCC1 | 35.7% (active)
35 | Nc1c(N(Cc2ccco2)C(=O)c2cccc(F)c2)c(=O)[nH]c(=O)n1Cc1ccccc1 | 0.73%
36 | Cc1cccc(CSc2nnc(C)c(=O)n2N)c1 | -7.07%
37 | O=c1[nH]c(CSc2ccccc2)nc2c1oc1ccccc12 | -8.98%
38 | CN(C)S(=O)(=O)c1ccc(C(=O)NCCN=C2NS(=O)(=O)c3ccccc32)cc1 | -3.13%
39 | COc1ccc(CC(=O)Nc2nc(-c3ccc(F)c(F)c3)cs2)cc1OC | 32.9% (active)
40 | COc1ccc(CN(C)C(=O)c2cc(-c3ccc(C)cc3C)nc3ccccc23)c(OC)c1OC | 5.32%
41 | O=C(CC1Sc2ccccc2NC1=O)NNc1ccc(Cl)c(Cl)c1 (configuration not stated) | -13.4%
42 | CC(C)OCCCNc1ncnc2c1[nH]c1ccc(F)cc12 | 26.5% (active)
43 | Cc1cc(C)n2c(Nc3c(C)cccc3C)c(CCc3ccccc3)nc2n1 | 2.51%
44 | CC(=O)N1CCc2c(sc(NC(=O)CCS(=O)(=O)c3ccccc3)c2C#N)C1 | 0.29%
45 | CCN1N=C(c2ccccc2)CCC1=O | -1.49%
46 | Cc1nn(Cc2ccccc2)c(C)c1C(=O)N1CCN(CC(=O)Nc2ccccc2Cl)CC1 | 23.9% (active)

Row | Structure (SMILES) | inhibition
47 | CCCCN(C(=O)c1ccc(OC(F)(F)F)cc1)c1c(N)n(CCC)c(=O)[nH]c1=O | -6.23%
48 | CCCCn1nnnc1C(c1cccc(OC)c1OC)N1CCN(C/C=C/c2ccccc2)CC1 (configuration not stated) | -19.7%
49 | Cc1cc(NCc2ccco2)n2c(nc3ccccc32)c1C#N | -0.52%
50 | Cc1ccc(SCCN2C(=O)NC(C)(C)C2=O)cc1 | -11.7%
51 | CCCSc1ncccc1C(=O)O | -2.1%
52 | COc1ccc(C(=O)NC2CCCc3c2cnn3-c2cccc(C)c2C)c(OC)n1 (configuration not stated) | 19.6%
53 | CC1(C(=O)O)CCC(C(=O)Nc2ccc(Cl)c(Cl)c2)C1(C)C (configuration not stated) | -12.5%
54 | COc1ccc(-c2nn(C)c(=O)c3ccccc23)cc1NC(=O)COc1ccccc1 | 23.8% (active)
55 | Cc1ccc(OCc2cc(C(=O)N(C)CCn3ccnc3C)no2)cc1C | -1.34%
56 | O=[N+]([O-])c1ccc2c(c1)C(O)n1nc(-c3ccccc3)nc1S2 (configuration not stated) | -21.9%
57 | Cc1ccccc1-c1nc(C#N)c(NCc2ccco2)o1 | 28.1% (active)
58 | O=C(COC(=O)c1ccc(F)cc1)NCC1COc2ccccc2O1 (configuration not stated) | -5.85%
59 | Cc1cc(C)c(C#N)c(N2CCC(C(N)=O)CC2)n1 | 23.7% (active)
60 | O=C(CSc1nnc2ccc(-c3ccncc3)nn12)N1CCCCC1 | -8.71%
61 | N#CC1(Nc2ccc(-c3ccc(Cl)cc3)cc2)CCCC1 | -8.66%
62 | Cc1ccc(S(=O)(=O)N2CCN(C(=O)c3cccs3)CC2)cc1 | -9.88%
63 | CC(C)Oc1ccc(CC(=O)NNC(=S)Nc2ccc(Br)cc2)cc1 | -8.93%
64 | CN(Cc1ccc(F)cc1)C(=O)COc1ccc2ccccc2c1 | -15.2%
65 | CCN(CC(=O)Nc1cc(Cl)ccc1C)C(=O)CN1C(=O)NC2(CCCC2)C1=O | -4.87%
66 | Cc1ccc(C(=O)Nc2ccn(C)n2)cc1 | -13.4%
67 | Cc1ccc(C2=C/C(=C\c3cccnc3)C(=O)O2)cc1 | 6.03%
68 | CC(C)C1C(=O)N(Cc2cn(CCC3OCCO3)nn2)CCS(=O)(=O)N1Cc1ccc(-c2ccccc2C(F)(F)F)cc1 (configuration not stated) | -1.16%
69 | Cc1ccc(C(=O)N/C(=C\c2ccco2)C(=O)NC2CCS(=O)(=O)C2)cc1 (configuration not stated) | -6.64%

Row | Structure (SMILES) | inhibition
70 | O=C(Nc1ccc(OCCO)cc1)c1csc([C@H]2C[C@H](O)[C@@H](CO)O2)n1 | 25.4% (active)
71 | O=C1c2cccc3c([N+](=O)[O-])ccc(c23)C(=O)N1CC1CCCO1 (configuration not stated) | 24.2% (active)
72 | CCCCOc1ccc(N(CC(=O)NC(C)C)C(=O)CCC(=O)Nc2ccccn2)cc1 | 23.1%
73 | O=C1NC(=O)C2C1C(c1ccc([N+](=O)[O-])cc1)=NN2Cc1ccccc1 (configuration not stated) | -6.56%
74 | CCC(C)(C)NC(=O)C(c1ccc(O)cc1)N(C(=O)Cn1nnc2ccccc21)c1ccc(NC(C)=O)cc1 (configuration not stated) | -17.9%
75 | CC(=O)c1ccc(NC(=O)C2CCCN2S(=O)(=O)c2cccs2)cc1 (configuration not stated) | 24% (active)
76 | C#CCNC(=O)C[C@@H]1C[C@@]2(C(=O)OCC)CCCC=C2N(Cc2ccco2)C1=O | -0.85%
77 | Cc1sc(NC(=O)C2=COCCO2)c(C#N)c1C | -16.8%
78 | O=C(CN1C(=O)NC2(CCCC2)C1=O)NCC1CCCO1 (configuration not stated) | -10.5%
79 | CSc1ccccc1NC(=O)c1ccc2c(c1)CCN2S(C)(=O)=O | -14.8%
80 | CCn1c(CNC(=O)c2cc(OC)c(OC)c(OC)c2)cc2cc(C)ccc21 | 36.1% (active)
81 | O=S(=O)(c1cccc(S(=O)(=O)N2CCC(n3nnc4ccccc43)CC2)c1)N1CCCCC1 | 25.7% (active)
82 | COc1ccc(C(=O)OCC(=O)Nc2cccc(C(C)=O)c2)cc1OC | -4.37%
83 | Cc1ccccc1Cn1nc(C)c(NC(=O)C(F)(F)F)c1C | -5.32%
84 | CCCCN1C(=O)C(=O)N(CC(=O)Nc2cccc(C(C)=O)c2)C1=O | 10.5%
85 | Cc1ccccc1N1CCN(C2CCCN(C(=O)c3cn4c(C)cccc4n3)C2)CC1 (configuration not stated) | -0.61%
86 | COC(=O)C1=C(C(=O)OC)C2(OC1c1ccc(Br)cc1)C(=O)c1ccccc1C2=O (configuration not stated) | -3.96%
87 | NS(=O)(=O)c1ccc(NC(=O)COC(=O)CCc2c[nH]c3ccccc23)cc1 | 0.38%
88 | CC(C)C(=O)Nc1ccc2c3c(cccc13)CC2 | -5.37%
89 | CCn1c(=O)c(=O)[nH]c2c(=O)oc3ccc(S(=O)(=O)Nc4ccc(OC)cc4)cc3c21 | -7.54%
90 | C#Cc1ccc([C@@H]2C=C(C(=O)O)O[C@H](OCCCCO)C2)cc1 | -9.51%
91 | COCCCN(C(=O)Cn1ncc2c(=O)oc3ccc(C)cc3c21)C(C)c1ccncc1 (configuration not stated) | -9.26%
92 | CC(=O)c1cccc(NC(=O)C2CCCN2S(=O)(=O)c2cccc3nsnc23)c1 (configuration not stated) | 5.27%

— PubChem BioAssay AID602250 (The Scripps Research Institute Molecular Screening Center, 2012)
